Screens: PubChem BioAssay, National Center for Advancing Translational Sciences (NCATS)
GLS inhibitor = inhibitors of human glutaminase (GLS). AID 624170. 410,000 tested, 0.21% active. GLS enzymatic activity, qHTS titration. O94925. Potency, µM (top dose mostly 45.5 µM), inactives show at the top dose activity change, negative = inhibition, usual class: inhibitors; note: % is set by controls: 0 for no effect and ±100 for the full control effect
Target sequence (O94925 whole entry, looked up): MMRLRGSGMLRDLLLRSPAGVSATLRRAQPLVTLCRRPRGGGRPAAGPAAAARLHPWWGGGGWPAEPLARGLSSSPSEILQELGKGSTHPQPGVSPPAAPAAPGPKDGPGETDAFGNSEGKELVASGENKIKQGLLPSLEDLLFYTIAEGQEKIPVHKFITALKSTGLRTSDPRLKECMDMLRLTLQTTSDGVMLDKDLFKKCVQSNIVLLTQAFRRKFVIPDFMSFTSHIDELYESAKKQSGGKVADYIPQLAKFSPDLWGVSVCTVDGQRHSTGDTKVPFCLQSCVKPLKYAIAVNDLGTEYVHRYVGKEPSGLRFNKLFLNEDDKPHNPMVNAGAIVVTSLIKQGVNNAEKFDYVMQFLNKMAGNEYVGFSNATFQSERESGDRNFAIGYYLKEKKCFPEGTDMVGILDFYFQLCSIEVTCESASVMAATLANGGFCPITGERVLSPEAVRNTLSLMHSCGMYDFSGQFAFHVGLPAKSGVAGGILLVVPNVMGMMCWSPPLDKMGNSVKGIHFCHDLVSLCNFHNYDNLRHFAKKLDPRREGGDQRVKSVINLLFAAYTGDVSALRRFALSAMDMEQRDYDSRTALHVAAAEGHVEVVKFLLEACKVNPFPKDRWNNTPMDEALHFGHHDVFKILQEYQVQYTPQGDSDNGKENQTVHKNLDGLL
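Human kidney-isoform GLS in 45 mM KH2PO4 pH 8.2, 0.02% Tween-20, with compound, started with 1mM L-Glutamine (added stock). Glutamate oxidase/HRP/Amplex red coupled fluorescence read at start and after 30 min at RT.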
BAZ2B inh = blocks human BAZ2B. Q9UIF8. AlphaScreen BAZ2B-H3K14Ac peptide displacement. Potency, µM (top dose mostly 114 µM), for inactives: at the highest dose activity change, negative = inhibition, most hits filed as inhibitors. 360,000 tested, 4.4% active. AID 504333; note: % is set by controls: 0 for no effect and ±100 for the full control effect; nearly all actives have a fitted effect of over 60% in size
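AlphaScreen luminescence quantifies BAZ2B engagement of H3K14Ac peptide; the protein and biotinylated peptide are both at 50 nM final, buffer PBS pH 7.4 with 0.01% Tween-20, all steps at room temperature.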
JMJD2A Tudor = JMJD2A Tudor domain (human) inhibition. AID 504339. AlphaScreen JMJD2A-Tudor / H3K4me3 peptide binding. O75164. 390,000 tested, 4.4% active. Potency, µM (highest dose often 114 µM), for the others: at the highest dose activity change, negative = inhibition, actives largely listed as inhibitors; note: % is set by controls: 0 for no effect and ±100 for the full control effect; nearly all actives have a fitted effect of over 50% in size
G9a block = inhibitors of human histone lysine methyltransferase G9a | Q96KQ7 | G9a H3K9 monomethylation, AlphaScreen, 2 h | Potency, µM (top dose mostly 102 µM), for the others: at the highest dose activity, negative = inhibition, most hits filed as inhibitors | 350,000 tested, 8.8% active; note: % is set by controls: 0 for no effect and ±100 for the full control effect; nearly all actives have a fitted effect of over 75% in size
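Compounds were preincubated with 20 nM G9a for 15 min, after which biotinylated H3K9 peptide (500 nM) and SAM (20 uM) started a 2 h room-temperature reaction. Monomethylated product was quantified by antibody-based AlphaScreen chemiluminescence.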
HP1b chromo inh = HP1-beta chromodomain-methylated histone interaction inhibition | P83916 | 390,000 tested, 0.56% active | Potency, µM (titrated, usually from 114 µM), inactives show at the top dose activity change, negative = inhibition, usual class: inhibitors | AlphaScreen HP1-beta / biotin-H3K9me3 peptide binding; note: nearly all actives have a fitted effect of over 70% in size
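HP1-beta protein (50 nM final) preincubated 30 min at room temperature with biotinylated H3(1-18)K9me3 peptide (50 nM) in PBS pH 7.4, 0.01% Tween-20, then compound added for 30 min. AlphaScreen streptavidin donor/nickel chelate acceptor beads (10 ug/mL final), 30 min dark, luminescence read.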
The depositor's hits bear a star; ? = inconclusive; . = no result given; [ ] = dose if it differs, or a comment. Compounds with a hit are over-represented: about 10% of the library has one in this group of screens. Calls come from the whole dose curve; as a rule, active = well fitted curve in the direction sought with a large enough effect; inconclusive = small, poorly fitted or top-dose-only effect, or another doubt; inactive = no such curve, though single readings can be large; an effect the other way counts as inactive or inconclusive. Potency is the fitted concentration of half-maximal effect.

SMILES	GLS inhibitor	BAZ2B inh	JMJD2A Tudor	G9a block	HP1b chromo inh
O=C1Nc2ccccc2C12OCC(COc1ccc(Cl)cc1)O2 (stereo not given)	1%	10%	79µM*	-7%[12.7 µM]	-18%
CCOC(=O)CSc1nc2c(sc(=S)n2-c2ccc(CC)cc2)c(=O)[nH]1	4%	-23%	-24%	?	29%
O=C(NCCCN1CCOCC1)c1ccc2c(=O)n(CCc3ccccc3)c(=O)[nH]c2c1	-2%	7%	-12%	-2%[12.7 µM]	10%
COc1cc(C=Nc2cccc(C)c2)c(O)c([N+](=O)[O-])c1	6%	50µM*	?	-21%[59 µM]	-32%
COCCNC(=O)CN(C(=O)CCC(=O)Nc1ccccn1)c1ccc(OC)cc1	-5%	28%	-5%	.	26%
FC(F)(F)c1cnc(-n2cc[nH]c2=S)c(Cl)c1	18%	13%	79µM*	32µM*	29%
O=C(O)CCCN1C(=O)/C(=C\c2ccc(-c3nc4ccccc4s3)o2)SC1=S	?	7.9µM*	-32%[11.4 µM]	.	18µM*
COCCN(C(=O)CSCc1ccccc1)c1c(N)n(Cc2ccccc2)c(=O)[nH]c1=O	2%	8%	0%	?	39%
CC(C)(C)OC(=O)N1CCC[C@H]1c1nnc(SCc2ccccc2)o1	0%	-8%	7%	?	-5%
Cc1ccc(Sc2ccc(CN3CCCCC3)cc2[N+](=O)[O-])cc1	3%	?	35µM*	18µM*	?
CCc1ccc(C(O)(C(C)C)C(CN2CCOCC2)c2ccccc2)cc1 (stereo not given)	-4%	-11%	-3%	7%	36%
CCOC(=O)c1c(=O)n(O)c2ccc(OC)cc2[n+]1[O-]	-3%	?	50µM*	50µM*	3%
CCN(CC)CC(=O)NN(Cc1ccccc1)c1ccccc1	-6%	79µM*	18µM*	28µM*	?
C[C@H](CO)N1C[C@H](C)[C@@H](CN(C)C(=O)Nc2ccc(C(F)(F)F)cc2)Oc2ccc(NC(=O)C3CC3)cc2C1=O	0%	.	-6%	.	69%
Cc1ccc(-c2nc(CS(=O)CC(=O)NC3CCCCC3)c(C)o2)cc1 (stereo not given)	-12%	-20%	-3%	?	43%
Cc1cc(C(=O)NN)n[nH]1	6%	-11%	7%	5%	52%
O=C(/C=C/c1ccco1)c1cccnc1	?	-33%	?	40µM*	0%
CCOC(=O)c1ccc2c(c1)nc(SC(C)C(=O)NCC1CCCO1)n2CC (stereo not given)	12%	5%	-16%	5%[12.7 µM]	32%
O=c1nc(N/N=C/c2c[nH]c3ccccc23)cn[nH]1	1%	-3%	-6%	.	21%
CC(NCc1ccccc1O)c1ccccc1 (stereo not given)	-4%	0%	13%	20%	40%
COc1ccc(C2C=C(c3ccc(F)cc3)Nc3nc(-c4ccc(Cl)cc4)nn32)cc1 (stereo not given)	-29%	-1%	-34%	-13%[59 µM]	68%
CCN=c1scc(-c2ccco2)n1/N=C/c1ccc(O)cc1	11%	50µM*	56µM*	35µM*	?
COC(=O)c1[nH]c2cc(OC)ccc2c1N	80%	-28%	?	3.5µM*	-6%
CC1N(O)C(c2ccc(Cl)cc2Cl)N(O)C1(C)C (stereo not given)	21%	6%	-10%	-2%[59 µM]	53%
O=C1C=C(c2ccccc2)C(=O)N1Nc1ccccc1	?	-5%	-12%	8.9µM*	21%
SMILES	GLS inhibitor	BAZ2B inh	JMJD2A Tudor	G9a block	HP1b chromo inh
O=C(NCCNC(=O)c1ccco1)c1ccc(F)cc1	2%	-10%	-3%	-2%	0%
COc1ccc(C(=O)NC(=S)Nc2ccc(CN3CCOCC3)cc2)cc1OC	23%	-30%	?	?	12%
Cc1nc2ccc(NC3=NCCCCC3)cc2s1	3%	?	3.5µM*	5.6µM*	?
CC(C)c1nc(Cl)c(C#N)c2c1CSC(C)(C)C2	7%	3%	7%	-5%	15%
CCN(CC)c1ccc(N2C(=O)/C(=C\c3cccs3)SC2=S)cc1	1%	-34%	-20%	7%[59 µM]	15%
COc1cccc(/C=C2\SC(=S)N(CC3CCCO3)C2=O)c1 (stereo not given)	1%	8.9µM*	?	28µM*	-52%
Cc1c(C#N)c(O)n(CCO)c(=O)c1N=Nc1ccc2c(c1)COC2=O	2%	-18%	-34%	50µM*	-18%
O=C(c1cc2ccccc2o1)N1CCN(S(=O)(=O)c2cccs2)CC1	4%	13%	0%	16µM*	26%
CCCCSc1n[nH]c(=S)c2nc[nH]c12	?	.	-53%	.	-19%[57 µM]
Cc1[nH]nc2c1C(CC(C)C)C(C#N)=C(N)O2 (stereo not given)	-9%	-17%	-3%	0%[12.7 µM]	39%
O=C1CCCCCN1Cc1nnc(SCc2nc3ccccc3s2)n1-c1ccccn1	-5%	-22%	-22%	50µM*	38%
CN(C)c1ccc(CN(C(=O)COc2ccccc2)C2CCS(=O)(=O)C2)cc1 (stereo not given)	10%	?	-25%	?	-8%
CCN(CC)c1ccc2nc3ccc(N)cc3[n+](-c3ccccc3)c2c1	-4%	13µM*	45µM*	-33%[0.501 µM]	-89%
Fc1cccc(Cl)c1Cn1nnc2c(-n3ccnc3)ncnc21	2%	1%	-8%	7%[2.33 µM]	45%
O=C(/C=C/c1ccccc1)OCCCCN=C1NS(=O)(=O)c2ccccc21	0%	3%	28µM*	.	-10%
